This note sets out measurements from PubChem BioAssay (NCI).

About 83,000 compounds went through this panel and 20% of them were active in at least one assay; those are over-represented in the sample as a whole.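 Note: values are percent growth. 100 is the growth of untreated cells, values between 100 and 0 indicate rising inhibition; between -100 and 0 indicates cell death.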 Active and inactive are the calls of the source. Rule for the calls: active = growth percent below 10; inactive = the rest.

The subject of the experiment is MCF7 breast. The experiment in a line: NCI-60 one-dose screen, 48 h (100 = growth as untreated, 0 = no growth, -100 = all killed). As to conditions: 10 µM.
As to `COc1cc(/C=C/C(=O)c2ccc(C(F)(F)F)cc2)ccc1Oc1nc(Nc2ccc(F)cc2)nc(N(C)C)n1`, the growth is 30.8% (inactive).
`Cc1ccc(/C=C/C(=O)c2ccc(NC(=O)CSc3nnc(-c4c[nH]c5ccccc45)n3-c3ccccc3)cc2)c(C)c1`: the growth was 3.33% (active).
As for `COc1ccc(/C=C/C(=O)c2ccc(S(=O)(=O)NCCNc3nc(Nc4ccc(F)cc4)nc(N(C)C)n3)cc2)cc1`, the growth is -15.2% (active).
As for `N#Cc1c(-c2ccc(Cl)cc2)cc(-c2ccccc2)nc1OCc1ccccc1`, the growth was 53.8% (inactive).
As for `Nc1nnc(-c2c[nH]c3ncccc23)c(-c2c[nH]c3ccc(Br)cc23)n1`, the growth is 22.5% (inactive).
The figure for `CC(=O)OC[C@@]1(C)C2CC[C@]3(C)C(CC=C4C5CC(C)(C)CC[C@]5(C(=O)Nc5ccccc5)CC[C@]43C)[C@@]2(C)C[C@@H](OC(C)=O)[C@@H]1OC(C)=O` (some centres not stated) is 24.4% (inactive).
To `O=C(CSc1nnc(-c2c[nH]c3ccccc23)n1-c1ccccc1)Nc1ccc(C(=O)/C=C/c2cccc([N+](=O)[O-])c2)cc1` belongs -6.63% (active).
On to `C/C(=C\c1ccc(O)cc1O)c1ccc2ccc(O)cc2[o+]1`, for which the growth is 22.2% (inactive).
The figure for `CCCCOc1ccc(Nc2nc3ccccc3nc2Nc2ccc(OCCCC)cc2)cc1` is 75.3% (inactive); for `Nc1nc(Nc2ccc(Cl)cc2)nn1Cc1cccc(Br)c1` it is 18.2% (inactive); for `COc1ccc(/C=N/N=C(\C)c2ccc3c(c2)Nc2ccccc2S3)cc1O` it is 11.9% (inactive).
The figure for `O=C(CSc1nnc(-c2c[nH]c3ccccc23)n1-c1ccccc1)c1ccc(Br)cc1` is 53.4% (inactive); for `COC(=O)c1c(C(=O)OC)c2n(c1C)[C@@H]([C@@H](C)[C@H]1CC[C@H]3[C@@H]4CCC5=CC(=O)CC[C@]5(C)[C@H]4CC[C@]13C)SC2` it is 4.29% (active).
Take `COc1ccc(C(=O)/C=C/c2cc(C(F)(F)F)cc(C(F)(F)F)c2)cc1S(N)(=O)=O`: the growth is -72.5% (active).
To `CCCn1c(O)c(N=Nc2nc(-c3cc4ccccc4oc3=O)cs2)c2cc(Br)ccc21` belongs 90.4% (inactive); to `O/N=C(\CSc1nnc(-c2c[nH]c3ccccc23)n1-c1ccccc1)c1ccc(Br)cc1`, -42.5% (active); to `CC(=O)Oc1ccccc1C(=O)Oc1ccc(C(=O)/C=C/c2ccncc2)cc1`, 0.657% (active).
To `CC(=O)C1=C(C)NC(SCC(=O)Nc2ccc(S(=O)(=O)Nc3cc(C)on3)cc2)=NC1c1ccccc1` (configuration not stated) belongs 87.5% (inactive).
Consider `COc1cc2c3c(n(CCCn4ccnc4)c(=O)c2cc1OC)-c1nc2c(cc1C3=O)OCO2`, for which the growth was 7.42% (active).
In the case of `O=S(=O)(Nc1ncccn1)c1ccc(-n2c(-c3ccc(Br)cc3)nc(-c3ccccc3)c2-c2ccccc2)cc1`, the growth was 28.6% (inactive).
With `COc1ccc(-c2cc(C(=O)N=Nc3c(O)[nH]c4ccc(Br)cc34)c3ccccc3n2)cc1`, the growth was -6.48% (active).
With `CCOC(=O)CNC(=O)CN(Cc1ccccc1)C(=O)[C@@]1(C)CCC[C@]2(C)[C@H]3CC4C(C(C)C)=C[C@]3(CC[C@H]21)[C@@H]1C(=O)CCC(=O)[C@H]41`, the growth is 13.1% (inactive).
The figure for `CC1(c2ccccc2)NC(=O)N(CC(=O)Nc2ccc(C(=O)/C=C/C=C/c3ccccc3)cc2)C1=O` (configuration not stated) is 3.54% (active); for `O=c1c2ccccc2nc(COc2ccccc2)n1/N=C/c1ccc(F)cc1` it is 80.4% (inactive); for `COc1ccc(-c2cc(-c3cc(C(=O)c4ccccc4)n4ccc(C)cc34)nc(N)c2C#N)cc1` it is 53.3% (inactive).
For the compound `COc1cc(C2CC(c3ccc(C)cc3)=Nc3c(N)nc(N)nc3N2)ccc1Oc1nc(Nc2ccc(F)cc2)nc(N(C)C)n1` (configuration not stated), the growth was 5.19% (active).
For `O=C(Nc1cccc(C(F)(F)F)c1)c1cncc(C#Cc2cnc3ccc(N4CCOCC4)nn23)c1`, the growth was -30% (active).
Take `CC(=O)Nc1ccc(-c2cn(-c3cccc(C(=O)Nc4ccc(F)c(C(F)(F)F)c4)c3)nn2)cn1`: the growth is 4.2% (active).
For the compound `CN(C(=O)c1ccc(C(F)(F)F)cc1C(F)(F)F)c1sc2c(c1C#N)CCC(=O)C2`, the growth was 85.8% (inactive).
With `C#CCNC(=O)CCC(=O)OC[C@]12CC[C@@H](C(=C)C)[C@@H]1C1CC[C@@H]3[C@@]4(C)CCCNC(C)(C)[C@@H]4CC[C@@]3(C)[C@]1(C)CC2` (some centres not stated), the growth was -65.7% (active).
With `COc1ccc2[nH]cc(/C=N/Nc3ccc(Br)cn3)c2c1`, the growth is 3.69% (active).
`[2H]C([2H])([2H])Oc1ccc2ncc(C#Cc3cncc(C(=O)Nc4ccc(CN5CCN(C)CC5)c(C(F)(F)F)c4)c3)n2n1`: the growth was -61% (active).
For the compound `COc1ccc(CN2[C@H](C(=O)NCc3ccc(C(=O)NO)cc3)Cc3c([nH]c4ccccc34)[C@H]2C2CC2)cc1`, the growth was 36.8% (inactive).
Regarding `O=c1cc(-c2ccccc2)oc2cc(OCCCCNCc3ccccc3)cc(O)c12`, the growth was -64.1% (active).
As for `O=c1[nH]c2ccccc2cc1CSc1ccc(Nc2nccc(-c3ccc(C(F)(F)F)cc3)n2)cc1`, the growth was 25.3% (inactive).
To `CN(C)c1ccc(/C=C/c2nc3ccccc3c(=O)n2CC(=O)Nc2ccccc2)cc1` belongs 26% (inactive); to `Cc1ccc(-c2nc(Nc3ccc(C)c(S(N)(=O)=O)c3)c3ccccc3n2)cc1`, 26.2% (inactive).
